Screening data: PubChem, National Center for Advancing Translational Sciences (NCATS)
Most compounds without a hit are left out; they make up all but 10% or so of the library.
HP1b chromo inh: blocks HP1-beta chromodomain binding to methylated histone tails. P83916. AlphaScreen HP1-beta / biotin-H3K9me3 peptide binding. Potency, µM (titrated, usually from 114 µM), for the others: at the highest dose activity change, negative = inhibition, most hits filed as inhibitors. hit rate 0.56% among 390,000. AID 540317; also: potency is read from the fitted curve at half-maximal effect; nearly all actives have a fitted effect of over 70% in size
Target sequence (P83916 whole entry, looked up): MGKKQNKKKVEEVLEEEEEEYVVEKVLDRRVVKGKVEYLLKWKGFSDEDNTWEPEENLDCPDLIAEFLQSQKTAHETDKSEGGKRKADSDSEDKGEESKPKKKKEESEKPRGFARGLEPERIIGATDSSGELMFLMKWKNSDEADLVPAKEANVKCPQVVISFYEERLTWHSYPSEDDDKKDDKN
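AlphaScreen: HP1-beta (50 nM) preformed 30 min with biotin-H3(1-18)K9me3 peptide (50 nM) in PBS pH 7.4, 0.01% Tween-20. Compound added for 30 min at RT, then streptavidin donor/nickel chelate acceptor beads (10 ug/mL) for 30 min.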
CtBP-E1A blk: inhibitors of CtBP/E1A interaction; AlphaScreen GST-E1A/His-CtBP binding, 1536-well; stronger effect = lower value; activity change, % (concentration not given with the values); hit rate 0.49% among 340,000; AID 651724; in the data active = activity change below about -65%; inconclusive = mostly about -30% to -63%; also: % is scaled to controls: 0 for no effect and ±100 for the full control effect
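AlphaScreen with 125 nM GST-E1A and 125 nM His-CtBP (5X stocks) in Tris pH 8.0, 300 mM NaCl, BSA, Tween 20, TCEP. Compounds preincubated 2 h at 37 deg C, then glutathione donor/nickel acceptor beads added for 1 h at 37 deg C in dark.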
JMJD2A Tudor: JMJD2A Tudor domain (human) inhibition. AlphaScreen JMJD2A-Tudor / H3K4me3 peptide binding. AID 504339. O75164. Potency, µM (titrated, usually from 114 µM), without a hit: top-dose activity change, negative = inhibition, actives largely listed as inhibitors. hit rate 4.4% among 390,000; also: potency is read from the fitted curve at half-maximal effect; % is scaled to controls: 0 for no effect and ±100 for the full control effect; nearly all actives have a fitted effect of over 50% in size
BAZ2B block: blocks human BAZ2B; AID 504333; hit rate 4.4% among 360,000; Potency, µM (series often up to 114 µM), inactives show at the top dose activity change, negative = inhibition, usual class: inhibitors; AlphaScreen BAZ2B-H3K14Ac peptide displacement; also: potency is read from the fitted curve at half-maximal effect; % is scaled to controls: 0 for no effect and ±100 for the full control effect; nearly all actives have a fitted effect of over 60% in size
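BAZ2B 50 nM plus b-H3(5-23)K14Ac 50 nM, PBS pH 7.4/0.01% Tween-20, 30 min RT; compound added (max 110 uM), 30 min RT; streptavidin donor/Ni-chelate acceptor beads 10 ug/mL final, 20 min dark; AlphaScreen read.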
Six1-Eya2 blk: inhibitors of human Six1/Eya2 interaction. activity change, % (concentration not given with the values). Q15475+O00167. AlphaScreen GST-Six1/His-Eya2 binding, biochemical; stronger effect = lower value. hit rate 0.56% among 360,000. AID 651725; in the data active = activity change below about -65%; inconclusive = mostly about -30% to -63%; also: % is scaled to controls: 0 for no effect and ±100 for the full control effect
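GST-Six1 + His-Eya2 (5X stock: 250/500 nM); Tris pH 8.0, 300 mM NaCl, 0.05% BSA, 0.02% Tween 20; GSH donor/Ni acceptor beads; 1 h 37 °C dark; AlphaScreen readout.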
G9a inh: G9a (human) methyltransferase inhibition. Q96KQ7. G9a H3K9 monomethylation, AlphaScreen, 2 h. Potency, µM (highest dose often 102 µM), for the others: top-dose activity, negative = inhibition, actives largely listed as inhibitors. hit rate 8.8% among 350,000; also: potency is read from the fitted curve at half-maximal effect; % is scaled to controls: 0 for no effect and ±100 for the full control effect; nearly all actives have a fitted effect of over 75% in size
Target sequence (Q96KQ7 913-1193 limits assumed): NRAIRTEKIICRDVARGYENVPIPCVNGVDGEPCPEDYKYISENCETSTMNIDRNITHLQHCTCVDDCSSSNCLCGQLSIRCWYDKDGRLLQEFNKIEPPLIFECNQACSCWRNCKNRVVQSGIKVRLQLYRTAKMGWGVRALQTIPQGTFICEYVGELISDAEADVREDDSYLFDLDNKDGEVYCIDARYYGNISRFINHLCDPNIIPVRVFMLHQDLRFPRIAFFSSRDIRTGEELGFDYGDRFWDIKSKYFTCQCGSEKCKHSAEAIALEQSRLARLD
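G9a (20 nM) was preincubated 15 min with compound, then reacted 2 h at room temperature with 500 nM biotin-H3K9 peptide and 20 µM SAM. Monomethyl-H3K9 detected by AlphaScreen using anti-H3K9me1 antibody.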
Starred values were filed as active, the others as inactive; ? = inconclusive; nt = no result shown; ! = not active in a repeat; [ ] = another dose, or the depositor's remark. Unless noted, calls follow the shape of the dose curve; as a rule, active = well fitted inhibition curve with a large enough effect; inconclusive = small, poorly fitted or top-dose-only effect; inactive = no such curve, though single readings can be large or run the other way.

SMILES	HP1b chromo inh	CtBP-E1A blk	JMJD2A Tudor	BAZ2B block	Six1-Eya2 blk	G9a inh
Cc1ccc(S(=O)(=O)NCC(=O)NCC(=O)N(C)Cc2ccc3ccccc3c2)cc1C	17%	-3	-26%	?	5	-32%
CN(C)c1ccc(NC(=O)CSC2=Nc3ccccc3C3=NC(CC(=O)NCc4ccc5c(c4)OCO5)C(=O)N23)cc1 (stereo not given)	-17%	nt	?	?	nt	?
CN(C)S(=O)(=O)c1cccc(NC(=S)NC23CC4CC(CC(C4)C2)C3)c1	3%	0	-22%	-16%	-12	5%
CCOc1ccccc1NC(=O)N1c2ccccc2Sc2ccccc21	30%	nt	2%	4%	nt	13%[59 µM]
COc1ccc(CNC(=O)c2sc3nc[nH]c(=O)c3c2C)cc1	22%[57 µM]	nt	-6%	2%	nt	23%[59 µM]
Cc1nn(-c2ccccc2)c(N)c1N=Nc1ccccc1	?	-21	56µM*	32µM*	-25	45µM*
Cc1ccc(NC(=S)N(CCN2CCCCC2)Cc2ccco2)cc1Cl	-14%	5	-31%	-32%	0	50µM*
CCc1oc(C(=O)O)cc1CN(CC)CC	-2%	0	32µM*	-19%	8	-27%[59 µM]
Cc1ccccc1Oc1nc2ccccn2c(=O)c1/C=C(\C#N)c1nc2ccccc2[nH]1	41%	nt	1%	4%	nt	2%[59 µM]
Cc1ccnc(NC(=O)/C=C/c2ccccc2[N+](=O)[O-])c1	nt	nt	nt	56µM*	nt	?
Cn1cccc1/C=C1\SC(=S)N(NC(=O)c2ccccc2)C1=O	?	3	?	40µM*	?	?
CCN(CCCNC(=O)CC1Oc2ccc(C)cc2NC1=O)Cc1ccccc1 (stereo not given)	33%	0	-15%	0%	-2	50µM*
CCCCS(=O)(=O)CC(O)CSc1nc(-c2ccc(C)cc2)cc(-c2ccccc2)c1C#N (stereo not given)	-8%	nt	-25%	-2%	nt	7.9µM*
Cc1cccc(N2CCN(C(=O)C3CCC(CNS(=O)(=O)c4cccs4)CC3)CC2)c1C (stereo not given)	0%	-1	-26%	-1%	-9	-14%
CC(NS(=O)(=O)c1ccc(Br)cc1)C(=O)NCCc1ccccc1 (stereo not given)	18%	6	-15%	-6%	10	40µM*
COc1ccc(NC(=O)CSc2cn[nH]n2)cc1OC	33%	-4	-4%	3%	-17	35µM*
O=C(CCS(=O)(=O)c1ccccc1)Nc1nc2c(s1)COc1ccccc1-2	13%	-4	-27%	-37%	-5	50µM*
C(=N\N1CCN(Cc2ccccc2)CC1)/c1cccs1	-19%	-24	?	?	-27	?
Cc1nc2ccc(NC3=NCCCCC3)cc2s1	?	5	3.5µM*	?	7	5.6µM*
CCOC(=O)CSc1nc2c(c(=O)[nH]c(=O)n2C)n1C/C=C(/C)Cl	-26%	0	-18%	6%	3	14µM*
CCCCNC(=O)C1(C)CCCCN1C(=O)c1ccc2sccc2c1 (stereo not given)	nt	8	nt	nt	5	nt
N#Cc1c(SCc2ccccc2)sc(C(=O)c2ccccc2)c1N	32%	5	-4%	-1%	12	11µM*
Cc1ccc(S(=O)(=O)N2CCN(c3nc(-c4cccs4)nc4ncccc34)CC2)cc1	33%	nt	-18%	nt	nt	nt
Cc1[nH]c(=O)[nH]c(=O)c1NS(=O)(=O)c1ccccc1	36%	12	1%	1%	-2	0%
O=C(Cc1cccs1)Nc1nc(-c2ccccc2)cs1	32%	3	-1%	-2%	0	-7%
SMILES	HP1b chromo inh	CtBP-E1A blk	JMJD2A Tudor	BAZ2B block	Six1-Eya2 blk	G9a inh
CCCC(=O)Nc1nc2c(s1)CC(C(C)(C)C)CC2 (stereo not given)	35%	nt	-5%	4%	nt	-12%[59 µM]
O=C(CCCCCBr)N1CCC(CC2CC(c3ccc(Cl)cc3)=NO2)(C(=O)NCC2CCCCC2)CC1 (stereo not given)	43%	7	-12%	-27%	2	?
CCc1nnc(NC(=O)c2csc3c2CCC(C)C3)s1 (stereo not given)	nt	nt	nt	-14%	nt	11%
Cc1ccc(-n2c3c(c(=O)[nH]c2=O)C(NS(=O)(=O)c2ccc(Cl)cc2)(C(F)(F)F)C(=O)N3)cc1 (stereo not given)	25%	4	-11%	-4%	-1	50µM*!
CCOc1ccc(-c2nc(CCl)cs2)cc1OC	70%	4	7%[57.1 µM]	?	1	45µM*
CS(=O)(=O)c1nc(-c2ccccc2)c(-c2ccccc2)[nH]1	3%	-1	-6%	?	-2	45µM*
CCCCC(=O)NNC(=S)NCc1ccccc1	35%	7	-16%	-15%	-1	22%[12.7 µM]
c1ccc(SSc2ccccn2)nc1	?	2	4µM*	nt	11	nt
CCOC(=O)C1CCN(C(=O)Cn2cnc3sc(C)c(S(=O)(=O)N4CCC(C)CC4)c3c2=O)CC1	5%	1	-10%	0%	0	11%
CO/N=C/C(=N\Nc1ccc(OC)cc1)C(=O)c1ccc(OC)cc1	-26%	-10	?	?	-4	35µM*
Cc1cncn1CCc1nc2c3ccccc3nc(SCC(=O)Nc3ccc(F)cc3)n2n1	18%	nt	-19%	-28%	nt	2%[59 µM]
OC1CCCN(Cc2cccc3ccccc23)C1 (stereo not given)	29%	4	7%	3%	0	-9%[59 µM]
CCOC(=O)c1ccc(-c2ccc(/C=N/NC(=O)CN(c3ccccc3Cl)S(C)(=O)=O)o2)cc1	6%[57 µM]	4	-14%	?	-8	12%[59 µM]
CCC(C)[C@H](NC(=O)NCCC1=CCCCC1)C(=O)OC (stereo not given in full)	0%	-3	-7%	-2%	6	?
CC(=O)c1ccc(-n2c(CCC(=O)O)ccc2-c2ccc(C)cc2)cc1	-15%	-7	?	-38%	-18	22%[2.33 µM]
Cc1cc(-c2n[nH]c(=S)o2)c(C)n1-c1ccccc1	-12%	4	?	?	-7	4µM*
O=S(=O)(c1cccc(Cl)c1Cl)N1CCCCC1	55%	12	37%	37%	8	3%[59 µM]
CC(=O)N1CCCc2cc(S(=O)(=O)N3CCC(C(=O)N(C)C4CCCCC4)CC3)ccc21	26%[57 µM]	nt	6%	2%	nt	3%[59 µM]
Cc1cccc(CCN=c2c([N+](=O)[O-])nn(-c3ccccc3)n2O)c1	?	?	50µM*	nt	?	?
CCOC(=O)c1c(NC(=O)COc2ccccc2OCC)sc2c1CC(C)(C)NC2(C)C	-7%	-7	-33%	-4%	-6	?
CCOc1ccc(CCNC(=O)Cn2nc(CC)n3c(cc4sccc43)c2=O)cc1	24%	nt	-17%	-4%	nt	10%[59 µM]
